Assay results: article PMC4336329 (PLoS ONE, 2015)
Among all 310,000 compounds or so, about 14,000 (4.5%) showed an effect of 50% or more. Effects have a minus sign here. The list comes from a sample in which strong results are over-represented; it also holds similar structures and randomly drawn compounds.

molecular target: human ether-à-go-go-related gene (hERG) potassium channel (human, UniProt Q12809); experiment: primary screen, population patch clamp on CHO cells stably expressing hERG; higher = less effect of the substance
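Note: peak tail current of the secondary pulse compared with the same well before compound.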

Sequence of human ether-à-go-go-related gene (hERG) potassium channel (Q12809 whole entry, looked up): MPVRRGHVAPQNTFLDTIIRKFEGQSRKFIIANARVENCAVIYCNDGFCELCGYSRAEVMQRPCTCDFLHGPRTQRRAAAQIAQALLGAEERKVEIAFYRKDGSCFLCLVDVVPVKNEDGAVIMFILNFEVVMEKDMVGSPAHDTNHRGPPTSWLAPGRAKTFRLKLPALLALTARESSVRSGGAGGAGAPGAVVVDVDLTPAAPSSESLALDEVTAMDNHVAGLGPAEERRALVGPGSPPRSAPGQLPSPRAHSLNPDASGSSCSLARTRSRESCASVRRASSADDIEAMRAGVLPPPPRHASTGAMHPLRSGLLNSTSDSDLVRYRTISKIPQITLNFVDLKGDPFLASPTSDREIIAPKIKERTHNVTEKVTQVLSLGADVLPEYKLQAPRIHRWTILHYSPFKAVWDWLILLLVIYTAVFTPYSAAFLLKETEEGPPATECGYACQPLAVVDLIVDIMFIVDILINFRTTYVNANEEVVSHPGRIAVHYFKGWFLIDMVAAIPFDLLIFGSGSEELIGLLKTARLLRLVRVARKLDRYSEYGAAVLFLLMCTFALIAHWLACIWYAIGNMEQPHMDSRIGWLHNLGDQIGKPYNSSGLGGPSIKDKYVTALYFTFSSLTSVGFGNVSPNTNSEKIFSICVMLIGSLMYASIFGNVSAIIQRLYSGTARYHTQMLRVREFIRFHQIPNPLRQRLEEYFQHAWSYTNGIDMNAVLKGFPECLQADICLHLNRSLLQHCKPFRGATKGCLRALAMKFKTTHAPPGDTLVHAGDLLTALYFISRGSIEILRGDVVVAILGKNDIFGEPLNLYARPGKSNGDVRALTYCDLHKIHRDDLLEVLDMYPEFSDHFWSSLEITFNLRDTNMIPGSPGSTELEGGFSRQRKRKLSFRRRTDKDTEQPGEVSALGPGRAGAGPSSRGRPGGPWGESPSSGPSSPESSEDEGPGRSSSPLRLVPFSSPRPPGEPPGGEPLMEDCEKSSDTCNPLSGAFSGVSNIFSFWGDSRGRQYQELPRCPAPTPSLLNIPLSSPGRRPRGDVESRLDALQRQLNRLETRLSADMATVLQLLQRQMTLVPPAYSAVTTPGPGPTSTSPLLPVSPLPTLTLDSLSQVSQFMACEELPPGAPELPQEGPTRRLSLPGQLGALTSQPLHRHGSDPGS

| SMILES | hERG current change (%, negative = inhibition) at 10uM |
| --- | --- |
| Cc1cc(C(F)(F)F)nn1Cc1n[nH]c(=S)n1-c1ccc(Cl)cc1 | 20.3% |
| Cc1ccccc1-c1nc(P(=O)(c2ccccc2)c2ccccc2)c(N2CCOCC2)o1 | -19.5% |
| O=C(CC1SC(=O)N(Cc2ccccc2Cl)C1=O)Nc1nccs1 (centres unmarked) | -5.31% |
| Cc1ccccc1N1CCN(C2CCCN(C(=O)CN3CCCC3=O)C2)CC1 (centres unmarked) | 5.78% |
| O=C(/C=C/c1ccccc1)NC1CCS(=O)(=O)C1 (centres unmarked) | 18.1% |
| CCc1c(C)nc(SCC(=O)N2CCCCC2)[nH]c1=O | 3.18% |
| O=C(Nc1nnc(-c2ccc(Cl)cc2)o1)c1ccc(N2C(=O)CCC2=O)cc1 | 12.9% |
| c1ccc(-c2nnc(C(c3ccccc3)c3ccccc3)o2)cc1 | 6.86% |
| COc1ccc(-n2c(COc3ccc(C)cc3)nnc2SCc2ccc(C#N)cc2)cc1 | -29.6% |
| COc1cccc(CN(C)CC2CCCN(CCc3ccc(Cl)cc3)C2)c1OC (centres unmarked) | -74.5% |
| CC(C)C(c1nnnn1Cc1cccs1)N1CCN(C2CCCC2)CC1 (centres unmarked) | -30.9% |
| COc1cc2c(cc1OC)C(C1c3cc4c(cc3CCN1C)OCO4)OC2=O (centres unmarked) | 4.1% |
| OCCSc1nc(-c2ccccc2)nc2c1CCC2 | -12% |
| CCN(CC)CCN1C(=O)c2ccccc2NC1c1cccc(F)c1 (centres unmarked) | -68.2% |
| Nc1sc(-c2ccccc2)n[n+]1Cc1cccc2cccnc12.[Br-] | -66.7% |
| COc1ccc(-c2nc3cnccn3c2NCc2ccccc2)cc1SC1CCCCC1.O=C(O)C(F)(F)F | 2.68% |
| COc1ccc(C(=O)CSc2ccc(-c3ccco3)nn2)cc1 | -78.1% |
| COc1ccc(C2C(C(=O)N3CCN(c4ccccn4)CC3)CCC(=O)N2c2ccc(OC)cc2)cc1 (centres unmarked) | -47.3% |
| CC(C)C(=O)N(Cc1ccc2c(c1)OCO2)Cc1ccccn1.Cl | -7.53% |
| COC(=O)c1ccc(OCC(O)CN(CCO)CCO)cc1 (centres unmarked) | -3.29% |
| COc1ccc(-n2c(SCC3CNC(=O)O3)nnc2-c2ccc(Cl)cc2)cc1 (centres unmarked) | -54.8% |
| CNC(=O)COC(=O)CCC(=O)c1ccc(Cl)cc1 | 7.45% |

| SMILES | hERG current change (%, negative = inhibition) at 10uM |
| --- | --- |
| O=C(Nc1ccc(OC(F)F)cc1)c1cc(S(=O)(=O)N2CCOCC2)ccc1F | -31.3% |
| CN1CCNC(=O)C1CC(=O)N1CC=C(c2ccc(F)cc2)CC1 (centres unmarked) | -3.88% |
| CCCc1ccc(Oc2c(-c3ccc(O)c(C)c3O)n[nH]c2C)cc1 | -13.2% |
| COc1cccc(CN2CCN(c3cccc(C(F)(F)F)c3)CC2)c1OC | -23.9% |
| CCC(C)C(NC(=O)CCCNC(=O)CCC(=O)OC1O[C@H]2OC3(C)CC[C@H]4[C@H](C)CCC(C1C)C24OO3)C(=O)O (some centres unmarked) | 4.12% |
| O=C(CCN1C(=O)COc2ccccc21)N1CCCCC1 | -6.49% |
| CC(=O)c1ccc(NC(=O)CSc2ccc3nnc(-c4ccccn4)n3n2)cc1 | -64.7% |
| COc1cc(C(=O)NC(=S)Nc2ccc3oc(=O)ccc3c2)cc(OC)c1OC | 9.8% |
| O=C(O)CCCCCNC(=O)c1ccccc1 | 8.89% |
| CC(NS(=O)(=O)c1ccc(NC(=O)N2CCCCC2)cc1)c1ccccc1 (centres unmarked) | 3.56% |
| Nc1nc2c(ncn2C2C[C@H](O)[C@@H](CO)O2)c(=O)[nH]1 (some centres unmarked) | 14.4% |
| O=C(Cn1cc(SCc2cccc(Cl)c2)c2ccccc21)N1CCOCC1 | -33.1% |
| COc1ccc(Cl)cc1NC(=O)CCCN1C(=O)CCC1=O | 14.4% |
| CC(=O)c1ccc(C(=O)Nc2nnc(-c3ccc(Cl)cc3)o2)cc1 | 4.1% |
| O=C(NCCc1ccccc1)c1ccc(CS(=O)(=O)Cc2ccccc2F)o1 | -19.7% |
| Cc1ccc(C)c(SCC(=O)Nc2oc(C)c3c(C)n[nH]c(=O)c23)c1 | -52.4% |
| CC(C)c1ccc[n+](-c2nc([O-])sc2C=O)c1 | 14.7% |
| CCc1cc(C(=O)OC)c(NC(=O)CN2CCN(C(=O)c3ccco3)CC2)s1 | -51.6% |
| COc1cc(OC)c(C2Nc3cccc4cccc(c34)N2)c(OC)c1 | 6.67% |
| C=C(C)Cn1c(SCCN2CCOCC2)nc2c1c(=O)[nH]c(=O)n2C | -4.61% |
| O=C(c1ccccc1)c1ccc(OCC(O)CN2CCCC2)cc1 (centres unmarked) | -45.3% |
| CC(=O)Nc1ccc(NC(=O)CSc2nnc3ccc(-c4cccnc4)nn23)cc1 | 19.8% |
